According to the supplement of paper PMC11732987, “Enantioselective OTUD7B fragment discovery through chemoproteomics screening and high-throughput optimisation” (Communications Chemistry, 2025):

Tests used:
Test in all cases: log2 ratio of Biotin-Ahx-Ub-VS probe labelling (fragment/DMSO); higher = less target engagement (more negative = stronger competition), active = hit call of the paper (q ≤ 0.05, log2 ratio ≤ -1)
Conditions in all cases: compound concentration: 200 uM; treatment time: 3 h
[1] = target: USP34 (UniProt Q70CQ2)
In short: (§1)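 Average log2 ratios of fragment over vehicle were obtained by unpaired t-test from global-median-normalised Spectronaut label-free quantities. Proteins with ≥2 unique peptides were included. HEK293T lysate (495 µg per sample) was treated in triplicate with fragment at 200 µM or vehicle for 3 h, then with Biotin-Ahx-Ub-VS at 0.5 µM final for 1 h, and labelled DUBs were NeutrAvidin-enriched and run by diaPASEF LC-MS/MS.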

[2] = target: T1, USP36 (UniProt Q9P275)
T1 sequence (whole entry): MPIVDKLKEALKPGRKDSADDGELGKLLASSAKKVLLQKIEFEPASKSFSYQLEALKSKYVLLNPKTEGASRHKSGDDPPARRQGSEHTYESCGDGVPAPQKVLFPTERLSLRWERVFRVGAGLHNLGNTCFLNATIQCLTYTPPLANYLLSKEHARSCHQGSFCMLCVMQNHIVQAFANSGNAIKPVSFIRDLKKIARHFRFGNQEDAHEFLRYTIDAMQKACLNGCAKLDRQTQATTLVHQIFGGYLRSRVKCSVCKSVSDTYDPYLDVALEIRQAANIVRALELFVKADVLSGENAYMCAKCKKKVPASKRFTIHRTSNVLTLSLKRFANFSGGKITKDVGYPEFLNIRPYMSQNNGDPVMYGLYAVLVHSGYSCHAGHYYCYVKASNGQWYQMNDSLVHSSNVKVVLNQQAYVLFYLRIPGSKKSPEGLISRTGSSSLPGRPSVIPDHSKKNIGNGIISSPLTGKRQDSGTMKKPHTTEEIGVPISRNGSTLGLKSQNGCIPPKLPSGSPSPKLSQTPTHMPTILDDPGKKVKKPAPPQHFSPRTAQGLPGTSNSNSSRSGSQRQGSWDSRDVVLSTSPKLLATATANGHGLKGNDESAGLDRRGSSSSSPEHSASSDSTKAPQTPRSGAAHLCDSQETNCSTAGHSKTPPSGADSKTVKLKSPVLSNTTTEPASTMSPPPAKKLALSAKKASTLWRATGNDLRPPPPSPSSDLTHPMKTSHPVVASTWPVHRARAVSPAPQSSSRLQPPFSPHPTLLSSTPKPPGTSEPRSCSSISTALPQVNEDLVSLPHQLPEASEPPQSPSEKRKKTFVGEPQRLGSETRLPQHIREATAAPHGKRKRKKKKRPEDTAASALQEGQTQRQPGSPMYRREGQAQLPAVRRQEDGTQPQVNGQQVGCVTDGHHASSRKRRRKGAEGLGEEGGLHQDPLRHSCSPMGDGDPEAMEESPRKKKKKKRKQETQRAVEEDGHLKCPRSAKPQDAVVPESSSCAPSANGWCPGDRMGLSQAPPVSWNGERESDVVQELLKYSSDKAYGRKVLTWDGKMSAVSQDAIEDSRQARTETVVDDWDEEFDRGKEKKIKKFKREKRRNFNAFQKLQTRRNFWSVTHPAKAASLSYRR
In short: as §1

[3] = target: T2, USP38 (UniProt Q8NB14)
T2 sequence (whole entry): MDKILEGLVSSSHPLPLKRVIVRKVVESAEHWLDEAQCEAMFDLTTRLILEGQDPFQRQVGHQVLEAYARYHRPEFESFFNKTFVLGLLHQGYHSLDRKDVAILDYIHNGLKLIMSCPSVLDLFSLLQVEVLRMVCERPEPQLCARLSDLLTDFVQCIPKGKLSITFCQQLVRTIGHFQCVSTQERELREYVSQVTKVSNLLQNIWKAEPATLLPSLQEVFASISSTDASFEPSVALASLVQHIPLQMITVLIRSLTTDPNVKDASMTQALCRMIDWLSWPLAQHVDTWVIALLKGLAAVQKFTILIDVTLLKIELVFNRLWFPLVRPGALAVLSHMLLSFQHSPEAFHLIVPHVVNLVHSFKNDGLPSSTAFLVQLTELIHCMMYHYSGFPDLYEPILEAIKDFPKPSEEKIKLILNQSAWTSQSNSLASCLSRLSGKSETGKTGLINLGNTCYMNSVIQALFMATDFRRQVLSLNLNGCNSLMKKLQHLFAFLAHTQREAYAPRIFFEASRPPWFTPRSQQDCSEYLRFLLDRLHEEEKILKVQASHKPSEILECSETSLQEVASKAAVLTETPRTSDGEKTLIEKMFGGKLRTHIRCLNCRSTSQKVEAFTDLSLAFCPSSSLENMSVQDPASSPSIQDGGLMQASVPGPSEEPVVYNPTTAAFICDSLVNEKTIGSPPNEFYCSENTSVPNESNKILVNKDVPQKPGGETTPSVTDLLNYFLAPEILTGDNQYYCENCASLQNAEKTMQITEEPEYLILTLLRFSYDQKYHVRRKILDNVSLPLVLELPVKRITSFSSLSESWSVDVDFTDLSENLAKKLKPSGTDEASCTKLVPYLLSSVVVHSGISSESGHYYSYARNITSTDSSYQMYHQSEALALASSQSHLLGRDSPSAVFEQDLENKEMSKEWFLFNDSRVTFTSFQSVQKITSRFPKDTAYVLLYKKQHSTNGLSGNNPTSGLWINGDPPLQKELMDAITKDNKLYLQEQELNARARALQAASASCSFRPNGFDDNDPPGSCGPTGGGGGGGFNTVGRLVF
In short: as §1

[4] = target: T3, USP39 (UniProt Q53GS9)
T3 sequence (whole entry): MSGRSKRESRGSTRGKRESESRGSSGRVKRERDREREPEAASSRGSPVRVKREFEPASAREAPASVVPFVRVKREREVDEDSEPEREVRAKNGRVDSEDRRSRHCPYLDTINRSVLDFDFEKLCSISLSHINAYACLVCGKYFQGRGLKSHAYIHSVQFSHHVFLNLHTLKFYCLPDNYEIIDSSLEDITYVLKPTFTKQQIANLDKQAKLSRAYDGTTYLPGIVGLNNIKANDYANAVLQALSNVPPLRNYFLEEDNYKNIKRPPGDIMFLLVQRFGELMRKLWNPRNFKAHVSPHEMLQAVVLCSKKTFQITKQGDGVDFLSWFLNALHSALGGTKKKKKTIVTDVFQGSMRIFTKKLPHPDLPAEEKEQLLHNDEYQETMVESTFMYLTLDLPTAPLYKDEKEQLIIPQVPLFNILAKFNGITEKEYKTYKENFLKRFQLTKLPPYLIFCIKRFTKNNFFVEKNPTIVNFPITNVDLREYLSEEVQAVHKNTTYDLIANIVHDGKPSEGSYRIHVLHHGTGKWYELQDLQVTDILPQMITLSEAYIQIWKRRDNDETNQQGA
In short: as §1

[5] = target: T4, USP4 (UniProt Q13107)
T4 sequence (whole entry): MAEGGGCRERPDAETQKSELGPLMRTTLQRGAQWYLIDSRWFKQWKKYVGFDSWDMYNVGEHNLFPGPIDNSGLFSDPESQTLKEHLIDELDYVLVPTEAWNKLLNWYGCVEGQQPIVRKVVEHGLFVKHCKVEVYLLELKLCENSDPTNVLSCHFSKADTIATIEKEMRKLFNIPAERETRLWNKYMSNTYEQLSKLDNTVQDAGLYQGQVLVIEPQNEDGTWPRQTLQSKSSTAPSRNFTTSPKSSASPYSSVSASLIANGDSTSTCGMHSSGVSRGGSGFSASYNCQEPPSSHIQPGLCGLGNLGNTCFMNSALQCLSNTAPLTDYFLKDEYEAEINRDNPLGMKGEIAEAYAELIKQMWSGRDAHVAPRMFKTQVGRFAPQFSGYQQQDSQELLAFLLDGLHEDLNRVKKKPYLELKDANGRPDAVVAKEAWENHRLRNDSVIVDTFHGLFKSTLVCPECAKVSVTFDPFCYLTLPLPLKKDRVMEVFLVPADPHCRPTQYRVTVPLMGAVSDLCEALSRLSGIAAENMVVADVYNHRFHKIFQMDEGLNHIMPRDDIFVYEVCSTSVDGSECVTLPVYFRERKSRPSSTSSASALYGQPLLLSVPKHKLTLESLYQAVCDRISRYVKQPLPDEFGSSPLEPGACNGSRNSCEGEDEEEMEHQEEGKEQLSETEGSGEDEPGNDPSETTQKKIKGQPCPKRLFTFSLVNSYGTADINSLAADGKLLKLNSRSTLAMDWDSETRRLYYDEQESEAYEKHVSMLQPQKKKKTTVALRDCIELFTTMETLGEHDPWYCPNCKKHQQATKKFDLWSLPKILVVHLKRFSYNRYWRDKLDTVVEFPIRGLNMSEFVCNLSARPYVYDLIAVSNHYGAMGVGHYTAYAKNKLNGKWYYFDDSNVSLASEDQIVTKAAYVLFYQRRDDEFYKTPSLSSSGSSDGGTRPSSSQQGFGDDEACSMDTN
In short: as §1

Measured: log2 ratio of Biotin-Ahx-Ub-VS probe labelling

USP34, sequence (Q70CQ2 whole entry, the tested form may be a part): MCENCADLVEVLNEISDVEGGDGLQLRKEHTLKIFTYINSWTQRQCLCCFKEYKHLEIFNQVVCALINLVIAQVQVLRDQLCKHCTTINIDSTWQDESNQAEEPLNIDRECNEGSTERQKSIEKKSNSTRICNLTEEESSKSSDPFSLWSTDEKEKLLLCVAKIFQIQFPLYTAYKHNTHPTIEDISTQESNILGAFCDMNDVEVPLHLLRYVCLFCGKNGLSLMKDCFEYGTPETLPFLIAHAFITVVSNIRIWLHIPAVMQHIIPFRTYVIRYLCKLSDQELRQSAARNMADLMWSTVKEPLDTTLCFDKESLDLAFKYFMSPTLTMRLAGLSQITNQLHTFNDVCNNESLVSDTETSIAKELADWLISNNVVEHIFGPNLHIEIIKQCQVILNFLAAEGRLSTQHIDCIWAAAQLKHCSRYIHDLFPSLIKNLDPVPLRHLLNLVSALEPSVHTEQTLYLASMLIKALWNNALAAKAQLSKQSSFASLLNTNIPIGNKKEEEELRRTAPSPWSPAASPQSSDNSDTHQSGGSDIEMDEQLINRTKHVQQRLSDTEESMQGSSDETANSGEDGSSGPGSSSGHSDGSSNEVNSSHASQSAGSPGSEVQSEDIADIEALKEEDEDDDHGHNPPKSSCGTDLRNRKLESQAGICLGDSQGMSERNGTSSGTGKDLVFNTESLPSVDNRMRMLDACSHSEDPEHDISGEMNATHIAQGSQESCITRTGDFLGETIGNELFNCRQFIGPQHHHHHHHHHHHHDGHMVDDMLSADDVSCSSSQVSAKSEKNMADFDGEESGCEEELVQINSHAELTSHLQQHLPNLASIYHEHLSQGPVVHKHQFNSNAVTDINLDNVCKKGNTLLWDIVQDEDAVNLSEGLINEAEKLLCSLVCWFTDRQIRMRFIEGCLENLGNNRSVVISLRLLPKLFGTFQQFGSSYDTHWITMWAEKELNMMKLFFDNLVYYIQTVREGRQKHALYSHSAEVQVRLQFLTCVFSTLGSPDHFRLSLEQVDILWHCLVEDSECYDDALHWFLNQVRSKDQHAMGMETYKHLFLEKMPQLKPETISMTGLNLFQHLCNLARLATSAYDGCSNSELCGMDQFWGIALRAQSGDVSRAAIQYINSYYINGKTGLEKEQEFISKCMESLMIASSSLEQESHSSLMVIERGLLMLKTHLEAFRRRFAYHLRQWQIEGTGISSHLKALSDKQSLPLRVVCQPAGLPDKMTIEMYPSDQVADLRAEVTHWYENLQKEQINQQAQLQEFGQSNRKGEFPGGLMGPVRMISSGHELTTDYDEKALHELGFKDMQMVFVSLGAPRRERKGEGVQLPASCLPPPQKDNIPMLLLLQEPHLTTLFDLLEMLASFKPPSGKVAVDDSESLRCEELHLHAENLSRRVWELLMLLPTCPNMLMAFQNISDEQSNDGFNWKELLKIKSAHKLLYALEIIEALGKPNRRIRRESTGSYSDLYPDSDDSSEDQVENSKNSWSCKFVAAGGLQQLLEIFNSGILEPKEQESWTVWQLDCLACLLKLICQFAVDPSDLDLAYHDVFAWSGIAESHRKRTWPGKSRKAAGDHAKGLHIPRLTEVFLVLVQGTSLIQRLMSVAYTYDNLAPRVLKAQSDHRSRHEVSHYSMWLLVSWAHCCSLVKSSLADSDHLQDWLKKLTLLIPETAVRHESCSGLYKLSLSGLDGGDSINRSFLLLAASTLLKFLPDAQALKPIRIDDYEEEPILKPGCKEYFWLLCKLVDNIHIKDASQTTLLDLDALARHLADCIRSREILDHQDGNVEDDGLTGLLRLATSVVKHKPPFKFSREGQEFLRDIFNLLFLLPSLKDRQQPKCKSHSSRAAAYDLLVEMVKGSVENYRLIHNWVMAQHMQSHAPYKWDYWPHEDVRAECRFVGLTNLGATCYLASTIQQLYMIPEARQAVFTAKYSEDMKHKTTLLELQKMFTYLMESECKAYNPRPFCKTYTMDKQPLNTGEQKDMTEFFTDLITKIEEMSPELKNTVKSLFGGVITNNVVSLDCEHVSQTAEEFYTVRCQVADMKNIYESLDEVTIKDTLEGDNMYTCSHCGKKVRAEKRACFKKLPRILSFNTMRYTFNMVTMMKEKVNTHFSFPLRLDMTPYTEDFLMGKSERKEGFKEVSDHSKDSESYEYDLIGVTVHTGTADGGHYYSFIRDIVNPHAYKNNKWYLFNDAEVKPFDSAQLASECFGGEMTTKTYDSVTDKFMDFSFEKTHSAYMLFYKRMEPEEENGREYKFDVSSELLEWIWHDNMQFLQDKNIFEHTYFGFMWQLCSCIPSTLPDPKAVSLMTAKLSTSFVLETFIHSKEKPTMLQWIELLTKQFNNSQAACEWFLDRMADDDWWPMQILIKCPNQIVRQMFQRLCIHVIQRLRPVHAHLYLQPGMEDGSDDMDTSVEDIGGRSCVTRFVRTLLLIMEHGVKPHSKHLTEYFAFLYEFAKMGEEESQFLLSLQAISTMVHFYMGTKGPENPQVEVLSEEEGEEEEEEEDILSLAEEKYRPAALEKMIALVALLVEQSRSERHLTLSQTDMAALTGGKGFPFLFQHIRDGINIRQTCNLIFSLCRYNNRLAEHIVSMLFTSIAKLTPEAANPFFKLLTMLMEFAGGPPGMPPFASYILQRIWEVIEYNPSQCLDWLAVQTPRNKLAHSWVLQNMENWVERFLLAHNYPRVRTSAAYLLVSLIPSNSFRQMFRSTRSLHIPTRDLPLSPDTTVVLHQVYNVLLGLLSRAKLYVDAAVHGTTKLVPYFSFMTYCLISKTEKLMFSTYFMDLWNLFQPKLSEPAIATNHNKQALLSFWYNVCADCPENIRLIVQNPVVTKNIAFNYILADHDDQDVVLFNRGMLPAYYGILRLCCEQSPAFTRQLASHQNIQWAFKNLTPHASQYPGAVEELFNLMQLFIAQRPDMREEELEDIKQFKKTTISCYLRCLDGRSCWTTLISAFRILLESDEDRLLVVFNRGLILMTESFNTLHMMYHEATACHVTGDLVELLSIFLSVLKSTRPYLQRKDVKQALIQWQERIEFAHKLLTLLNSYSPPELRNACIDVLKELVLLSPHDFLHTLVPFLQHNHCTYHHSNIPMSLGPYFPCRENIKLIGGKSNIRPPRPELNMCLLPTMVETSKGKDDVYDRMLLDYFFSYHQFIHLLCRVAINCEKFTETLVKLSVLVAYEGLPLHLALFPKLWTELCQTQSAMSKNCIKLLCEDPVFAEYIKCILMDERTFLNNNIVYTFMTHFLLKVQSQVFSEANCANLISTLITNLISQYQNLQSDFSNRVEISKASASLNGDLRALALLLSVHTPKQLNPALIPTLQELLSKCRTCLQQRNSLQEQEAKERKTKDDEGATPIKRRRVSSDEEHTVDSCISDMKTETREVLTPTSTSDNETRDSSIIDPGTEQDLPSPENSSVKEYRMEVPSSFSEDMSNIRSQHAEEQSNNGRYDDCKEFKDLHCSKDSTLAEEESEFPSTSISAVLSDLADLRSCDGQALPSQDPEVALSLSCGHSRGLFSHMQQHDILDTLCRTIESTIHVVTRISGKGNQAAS

Cl.Cn1c(CNC(=O)CCl)nc2cccnc21
inactive: [1] -0.174 | [2] -0.125 | [3] 0.0315 | [4] 0.234 | [5] -0.102
